Results from PubChem BioAssay.
For some assays here: Measured potencies and affinities stand elsewhere. Calls of active or inactive are those of the source. Unless noted, no rule for the calls is given here.

Experiments:
[1] = antimalarial activity against Dd2 strain (AID 2302;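 active = growth inhibition above 50% at the single 2 µM test dose, taken to imply half-maximal potency below 2 µM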;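 also: 0% = DMSO untreated growth and 100% = chloroquine plus artemisinin killed control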); details: P. falciparum Dd2 in RBCs, LDH growth readout, 72 h; at 2 µM; hits give high values
[2] = HepG2 cytotoxicity, primary screen, cytotoxicity control for P. falciparum antimalarial project, cell-based, ATP luminescence (AID 2303;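 active = inhibition above 50%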;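 also: 0% = DMSO wells and 100% = digitonin-killed cells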); details: HepG2 viability, 24-48 h, at 10 µM, hits give high values
[3] = target: L-lactate dehydrogenase (Plasmodium falciparum (isolate CDC / Honduras)) (UniProt Q27743); assay: PfLDH activity inhibition – cell lysate, 3D7 strain, counter-screen for P. falciparum growth inhibition project (AID 2304);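 also: 0% = vehicle and 100% = reference inhibitor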; details: P. falciparum 3D7 crude extract, LDH APAD/NBT absorbance; at 2 µM; hits give high values
[4] = inhibition of 3D7 malaria parasite growth – strain 3D7 (AID 2306);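 also: 0% = DMSO wells and 100% = chloroquine plus artemisinin control wells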; details: P. falciparum 3D7 erythrocytic growth, LDH absorbance, 72 h; at 2 µM; hits give high values
[5] = target: Calcium-dependent protein kinase 1 (Plasmodium falciparum (isolate 3D7)) (UniProt P62344); assay: PfCDPK1 kinase inhibitors, biochemical, TCAMS library (AID 1159585; cut-off not given, nearly all actives have IC50 up to about 0.98 µM;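 also: inhibitors leave more ATP so luminescence rises with inhibition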); details: recombinant PfCDPK1, Kinase-Glo ATP depletion luminescence
[6] = target: Plasmodium falciparum protein kinase 6 (PK6, PF3D7_1337100) (UniProt Q8IDW1); assay: PfPK6 kinase inhibitors, biochemical, TCAMS library (AID 1159586); details: recombinant PfPK6, Kinase-Glo ATP depletion luminescence
[7] = target: Protein kinase 7 (PK7), Plasmodium falciparum 3D7 (PF3D7_0213400) (UniProt Q7YTF7); assay: inhibition of Plasmodium PK7 catalytic activity – biochemical, TCAMS antimalarial set, Kinase-Glo luminescence (AID 1159587); details: recombinant PfPK7, Kinase-Glo ATP depletion luminescence
[8] = target: Calcium-dependent protein kinase 4 (Plasmodium falciparum (isolate 3D7)) (UniProt Q8IBS5); assay: PfCDPK4 kinase inhibitors, biochemical, TCAMS library (AID 1159588; cut-off not given, nearly all actives have IC50 up to about 0.91 µM); details: recombinant PfCDPK4, Kinase-Glo ATP depletion luminescence
Chain of Calcium-dependent protein kinase 4 (Plasmodium falciparum (isolate 3D7)) (Q8IBS5 whole entry, looked up): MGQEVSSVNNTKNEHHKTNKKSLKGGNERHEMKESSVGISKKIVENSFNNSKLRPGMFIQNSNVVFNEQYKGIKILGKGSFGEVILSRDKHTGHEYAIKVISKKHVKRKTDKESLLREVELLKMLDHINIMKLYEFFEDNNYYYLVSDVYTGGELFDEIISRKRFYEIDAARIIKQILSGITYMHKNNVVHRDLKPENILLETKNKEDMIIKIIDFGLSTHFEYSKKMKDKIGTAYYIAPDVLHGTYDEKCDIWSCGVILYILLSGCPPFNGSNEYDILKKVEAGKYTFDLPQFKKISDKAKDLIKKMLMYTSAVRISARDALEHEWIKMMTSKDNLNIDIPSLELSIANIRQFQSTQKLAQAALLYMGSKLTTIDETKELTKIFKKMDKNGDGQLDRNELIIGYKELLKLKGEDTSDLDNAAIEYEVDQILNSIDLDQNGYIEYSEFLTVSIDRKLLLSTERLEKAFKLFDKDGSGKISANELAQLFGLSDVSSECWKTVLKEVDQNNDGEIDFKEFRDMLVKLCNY

Chain of L-lactate dehydrogenase (Plasmodium falciparum (isolate CDC / Honduras)) (Q27743 whole entry, looked up): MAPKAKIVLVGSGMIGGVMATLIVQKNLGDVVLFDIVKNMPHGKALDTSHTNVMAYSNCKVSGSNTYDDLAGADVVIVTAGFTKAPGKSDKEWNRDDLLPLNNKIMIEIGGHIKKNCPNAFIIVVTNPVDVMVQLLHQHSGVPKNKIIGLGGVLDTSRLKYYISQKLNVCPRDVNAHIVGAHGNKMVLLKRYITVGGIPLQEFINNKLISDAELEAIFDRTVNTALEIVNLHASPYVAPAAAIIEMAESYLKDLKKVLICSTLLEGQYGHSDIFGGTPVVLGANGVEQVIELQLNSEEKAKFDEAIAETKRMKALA
Chain of Plasmodium falciparum protein kinase 6 (PK6, PF3D7_1337100) (Q8IDW1 1-305): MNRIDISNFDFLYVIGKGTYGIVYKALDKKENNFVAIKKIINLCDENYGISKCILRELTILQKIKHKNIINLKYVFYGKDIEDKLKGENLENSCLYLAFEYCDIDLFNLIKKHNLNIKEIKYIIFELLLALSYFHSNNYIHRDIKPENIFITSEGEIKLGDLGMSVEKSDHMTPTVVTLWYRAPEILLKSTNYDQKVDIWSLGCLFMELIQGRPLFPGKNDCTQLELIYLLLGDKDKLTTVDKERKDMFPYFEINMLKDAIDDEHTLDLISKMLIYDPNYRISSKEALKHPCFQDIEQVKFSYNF
Chain of Protein kinase 7 (PK7), Plasmodium falciparum 3D7 (PF3D7_0213400) (Q7YTF7 1-343): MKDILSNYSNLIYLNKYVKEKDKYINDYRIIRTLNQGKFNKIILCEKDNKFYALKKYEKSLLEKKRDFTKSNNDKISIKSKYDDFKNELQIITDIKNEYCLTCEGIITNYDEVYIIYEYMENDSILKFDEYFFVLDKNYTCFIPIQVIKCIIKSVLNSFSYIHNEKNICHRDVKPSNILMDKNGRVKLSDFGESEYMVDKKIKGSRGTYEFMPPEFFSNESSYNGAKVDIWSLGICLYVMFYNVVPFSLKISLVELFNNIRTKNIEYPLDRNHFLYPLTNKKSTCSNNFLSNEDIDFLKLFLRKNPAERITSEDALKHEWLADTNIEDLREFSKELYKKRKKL
Chain of Calcium-dependent protein kinase 1 (Plasmodium falciparum (isolate 3D7)) (P62344 whole entry, looked up): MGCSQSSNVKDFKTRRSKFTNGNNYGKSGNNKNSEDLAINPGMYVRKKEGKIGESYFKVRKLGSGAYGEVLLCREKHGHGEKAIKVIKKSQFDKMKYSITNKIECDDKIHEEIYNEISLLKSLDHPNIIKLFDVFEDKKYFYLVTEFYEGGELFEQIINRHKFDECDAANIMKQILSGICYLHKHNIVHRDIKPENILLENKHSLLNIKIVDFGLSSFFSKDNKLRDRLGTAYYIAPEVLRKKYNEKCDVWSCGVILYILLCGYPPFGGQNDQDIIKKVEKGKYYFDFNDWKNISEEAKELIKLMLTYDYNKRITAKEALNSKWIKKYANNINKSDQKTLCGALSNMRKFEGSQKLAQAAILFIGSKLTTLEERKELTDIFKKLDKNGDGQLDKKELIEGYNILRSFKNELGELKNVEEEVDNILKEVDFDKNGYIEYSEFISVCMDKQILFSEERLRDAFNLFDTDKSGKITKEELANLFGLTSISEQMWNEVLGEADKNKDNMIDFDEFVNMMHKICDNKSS

COc1c(C2CCN(CCCCNC(=O)c3ccc(-c4ccc(C#N)cc4)cc3)CC2)cc(Cl)c2c1CCCC2
inactive: inhibition [2] 45% | inhibition [3] 0% | outcome [5] | outcome [6] | outcome [7] | outcome [8]
active: growth inhibition [1] 59% | growth inhibition [4] 93%

Cc1ccc(NC(=O)c2ccc(N3CCC(c4ccccc4C)CC3)nc2)cc1
inactive: inhibition [2] 49% | inhibition [3] 3% | outcome [5] | outcome [6] | outcome [7] | outcome [8]
active: growth inhibition [1] 72% | growth inhibition [4] 83%

CCc1c(C)nc(-n2nc(C)cc2NC(=O)CCc2ccccc2)[nH]c1=O
active: growth inhibition [1] 97% | growth inhibition [4] 97%
inactive: inhibition [2] 48% | inhibition [3] -1% | outcome [5] | outcome [6] | outcome [7] | outcome [8]

O=[N+]([O-])c1cccc(NC(=S)N2CCCN(Cc3ccc(F)cc3F)CC2)c1
active: growth inhibition [1] 98% | growth inhibition [4] 99%
inactive: inhibition [2] 5% | inhibition [3] -1% | outcome [5] | outcome [6] | outcome [7] | outcome [8]

CCOc1cc(C(=O)NCC2CCN(CC3CCCCC3)CC2)ccc1-c1nc2ccc(Cl)cc2[nH]1
inactive: inhibition [2] 14% | inhibition [3] -6% | outcome [5] | outcome [6] | outcome [7] | outcome [8]
active: growth inhibition [1] 59% | growth inhibition [4] 98%

COc1ccc([N+](=O)[O-])cc1N(Cc1ccccc1-c1ccccc1)S(=O)(=O)c1ccc(C(F)(F)F)cc1[N+](=O)[O-]
active: growth inhibition [1] 92% | growth inhibition [4] 88%
inactive: inhibition [2] 2% | inhibition [3] -6% | outcome [5] | outcome [6] | outcome [7] | outcome [8]

Oc1ccc2c(CNCCc3ccccc3)c(O)ccc2c1CNCCc1ccccc1
active: growth inhibition [1] 100% | growth inhibition [4] 99%
inactive: inhibition [2] 24% | inhibition [3] -8% | outcome [5] | outcome [6] | outcome [7] | outcome [8]

N#Cc1ccc(CNCCCCCCNCc2ccc(C#N)c3ccccc23)c2ccccc12
inactive: inhibition [3] -3% | outcome [5] | outcome [6] | outcome [7] | outcome [8]
active: growth inhibition [1] 96% | inhibition [2] 51% | growth inhibition [4] 102%

COc1ccc2nc(C)cc(NN=Cc3ccccc3[N+](=O)[O-])c2c1
inactive: inhibition [2] 2% | inhibition [3] -2% | outcome [5] | outcome [6] | outcome [7] | outcome [8]
active: growth inhibition [1] 99% | growth inhibition [4] 101%

O=C(/C=C/c1ccc(Cl)c(Cl)c1)NCCCCCN1CCC(C(=O)Nc2ccc3c(c2)OCO3)CC1
inactive: growth inhibition [1] -3% | inhibition [2] 18% | inhibition [3] 4% | outcome [5] | outcome [6] | outcome [7] | outcome [8]
active: growth inhibition [4] 92%

CN(C)CCCN(C)c1cccc2c1nc(-c1cccnc1)n2CCNCc1ccccc1
inactive: inhibition [2] 4% | inhibition [3] 4% | outcome [5] | outcome [6] | outcome [7] | outcome [8]
active: growth inhibition [1] 88% | growth inhibition [4] 89%

CCN(CC)C(=NCCCCCCCCN=C(/N=C(/N)Nc1ccc(Cl)cc1)N(CC)CC)/N=C(/N)Nc1ccc(Cl)cc1
inactive: inhibition [2] 10% | inhibition [3] -3% | outcome [5] | outcome [6] | outcome [7] | outcome [8]
active: growth inhibition [1] 94% | growth inhibition [4] 99%

COc1ccc2[nH]c3ccccc3c(=O)c2c1
inactive: inhibition [2] 0% | inhibition [3] 2% | outcome [5] | outcome [6] | outcome [7] | outcome [8]
active: growth inhibition [1] 75% | growth inhibition [4] 87%

CCOC(=O)c1c(C)noc1Nc1cccc(C)c1C
active: growth inhibition [4] 98%
inactive: growth inhibition [1] -2% | inhibition [2] 8% | inhibition [3] 2% | outcome [5] | outcome [6] | outcome [7] | outcome [8]

Cc1cc(N(C)C)nc(Nc2ccc(NC(=O)COc3ccccc3)cc2)n1
inactive: inhibition [2] 15% | inhibition [3] 3% | outcome [5] | outcome [6] | outcome [7] | outcome [8]
active: growth inhibition [1] 67% | growth inhibition [4] 101%

Nc1nc(N)c2c(ccc3c2ccn3Cc2ccccc2)n1
inactive: inhibition [3] -8% | outcome [5] | outcome [6] | outcome [7] | outcome [8]
active: growth inhibition [1] 94% | inhibition [2] 64% | growth inhibition [4] 96%

Cc1cc(NC(=O)Nc2ccc(N(C)C)cc2)c2cc(Cl)ccc2n1
inactive: inhibition [2] -4% | inhibition [3] 3% | outcome [5] | outcome [6] | outcome [7] | outcome [8]
active: growth inhibition [1] 50% | growth inhibition [4] 100%

CC(CN1CCN(C)CC1)C(=O)Nc1cccc(-c2ccc(-c3nc4ccc(C(F)(F)F)cc4[nH]3)cc2)c1 (configuration not stated)
active: growth inhibition [1] 98% | growth inhibition [4] 101%
inactive: inhibition [2] 11% | inhibition [3] -2% | outcome [5] | outcome [6] | outcome [7] | outcome [8]

CCNc1cc(C(=O)N[C@@H](Cc2ccccc2)[C@H](O)CNC23CCC(CC2)C3)cc(N2CCCCS2(=O)=O)c1
inactive: inhibition [2] 22% | inhibition [3] -2% | outcome [5] | outcome [6] | outcome [7] | outcome [8]
active: growth inhibition [1] 99% | growth inhibition [4] 97%
